This is a sample that favours compounds with a hit; in the whole collection about 0.84% have one here.
PPARg SRC1 recr: promotes SRC-1 coactivator recruitment by human PPARgamma; activation, % at 8 µM; PPARgamma-SRC-1 coactivator recruitment biochemical assay; AID 631; P37231; 200,000 compounds, 0.41% hits; in the data active = activation above about 19%;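 also: 0% = DMSO and 100% = reference agonist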
Target sequence (P37231 whole entry, looked up): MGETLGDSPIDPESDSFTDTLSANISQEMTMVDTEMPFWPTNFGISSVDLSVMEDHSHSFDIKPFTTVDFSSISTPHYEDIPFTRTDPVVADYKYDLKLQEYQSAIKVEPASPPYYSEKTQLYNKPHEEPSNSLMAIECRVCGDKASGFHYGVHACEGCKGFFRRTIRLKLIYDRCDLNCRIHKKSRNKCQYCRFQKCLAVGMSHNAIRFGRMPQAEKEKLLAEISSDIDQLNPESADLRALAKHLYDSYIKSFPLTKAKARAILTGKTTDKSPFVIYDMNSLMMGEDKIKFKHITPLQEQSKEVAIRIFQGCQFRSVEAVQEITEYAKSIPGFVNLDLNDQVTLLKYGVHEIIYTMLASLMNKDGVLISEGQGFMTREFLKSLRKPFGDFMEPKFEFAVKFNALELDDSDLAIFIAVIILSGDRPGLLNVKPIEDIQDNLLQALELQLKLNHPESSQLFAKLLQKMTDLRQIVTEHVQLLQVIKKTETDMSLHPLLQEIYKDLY
PPARg SRC-3 ag: agonists of human PPARgamma SRC-3 coactivator recruitment | P37231 | biochemical PPARgamma/SRC-3 coactivator recruitment assay | activation, % at 8 µM | 200,000 compounds, 0.26% hits; in the data active = activation above about 23%;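 also: 0% = DMSO and 100% = reference agonist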
SRC1 TRFRET art: flags TR-FRET format artefacts in PPARgamma SRC-1 recruitment agonist screen; TR-FRET detection artefact counter-screen, emission ratio; stronger effect = higher value; TR-FRET ratio at 8 µM; 99,000 compounds, 0.34% hits; AID 1051; in the data active = TR-FRET ratio above about 2300
SRC3 TRFRET art: flags TR-FRET format artefacts in PPARgamma SRC-3 recruitment agonist screen. TR-FRET artefact counter-screen, PPARgamma/SRC-3 format; stronger effect = higher value. TR-FRET ratio at 8 µM. 99,000 compounds, 0.39% hits
TR-FRET SRC-2 ct: TR-FRET artefact, counter-screen to PPARgamma/SRC-2 agonist assay; stronger effect = higher value; TR-FRET ratio at 8 µM; 200,000 compounds, 0.4% hits; AID 1049
PPARg SRC2 recr: agonists of SRC-2 recruitment by human PPARgamma; P37231; PPARgamma LBD-SRC-2 recruitment, biochemical; activation, % at 8 µM; 200,000 compounds, 0.34% hits; AID 1032; in the data active = activation above about 22%;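 also: 0% = vehicle and 100% = reference agonist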
PPARg SRC2 conf: human PPARgamma SRC-2 recruitment agonism, confirmation. 790 compounds, 52% hits. activation, % at 8 µM. AID 1297. shares compounds with PPARg SRC-3 ag. biochemical SRC-2 recruitment by PPARgamma; in the data active = activation above about 22%;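 also: 0% = vehicle alone and 100% = reference agonist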
PPARg SRC1 ag: human PPARgamma SRC-1 recruitment agonism, confirmation | shares compounds with PPARg SRC-3 ag | PPARgamma–SRC-1 coactivator recruitment biochemical assay | activation, % at 8 µM | 790 compounds, 43% hits | AID 1300; in the data active = activation above about 20%;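 also: 0% = vehicle wells and 100% = reference agonist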
PPARg SRC3 ag: human PPARgamma SRC-3 recruitment agonism, confirmation. 790 compounds, 29% hits. shares compounds with PPARg SRC-3 ag. activation, % at 8 µM. biochemical PPARgamma-SRC-3 coactivator recruitment, agonist mode; in the data active = activation above about 24%;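 also: 0% = vehicle wells and 100% = reference agonist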
* marks the source's active call; other numbers are inactive results. Rule as the data show it, unless noted: active = TR-FRET ratio above about 2000; inactive = the rest.

For Cc1onc(-c2ccccc2)c1C(=O)N(Cc1ccco1)Cc1cccs1 the results were PPARg SRC1 recr 2, PPARg SRC-3 ag -2, SRC1 TRFRET art 1391, SRC3 TRFRET art 1472, TR-FRET SRC-2 ct 1687 and PPARg SRC2 recr -6.
O=C(CSc1c2c(nc3cc(Cl)ccc13)CCCC2)NCCCN1CCOCC1 was read as PPARg SRC1 recr 25*, PPARg SRC-3 ag 12, SRC1 TRFRET art 2212, SRC3 TRFRET art 2060*, TR-FRET SRC-2 ct 1791, PPARg SRC2 recr 26*, PPARg SRC2 conf 22, PPARg SRC1 ag 18 and PPARg SRC3 ag 14.
O=C(O)CN1CCN(Cc2ccc(Cl)cc2)C1=O was read as PPARg SRC1 recr 8, PPARg SRC-3 ag -2, SRC1 TRFRET art 2164, SRC3 TRFRET art 1646, TR-FRET SRC-2 ct 1908 and PPARg SRC2 recr -1.
CCCCNC(=S)Nc1ccc(-c2nc3ccc(C)cc3s2)cc1 was read as PPARg SRC1 recr 3, PPARg SRC-3 ag 2, SRC1 TRFRET art 1999, SRC3 TRFRET art 1753, TR-FRET SRC-2 ct 1744 and PPARg SRC2 recr 15.
Screening COc1ccc(Br)cc1-c1nc(CCl)cs1 returned PPARg SRC1 recr 62*, PPARg SRC-3 ag 42*, SRC1 TRFRET art 3749*, SRC3 TRFRET art 3363*, TR-FRET SRC-2 ct 3230*, PPARg SRC2 recr 62*, PPARg SRC2 conf 59*, PPARg SRC1 ag 43* and PPARg SRC3 ag 41*.
For CCOc1ccc(C2C(C#N)=C(N)SC(N)=C2C#N)c(OCC)c1 the results were PPARg SRC1 recr 27*, PPARg SRC-3 ag 17, TR-FRET SRC-2 ct 1849, PPARg SRC2 recr 4, PPARg SRC2 conf 7, PPARg SRC1 ag 4 and PPARg SRC3 ag 4.
Cc1ccc(OCC(=O)NC(=S)Nc2ccc3c4c(cccc24)CC3)cc1 was read as PPARg SRC1 recr 0, PPARg SRC-3 ag -1, SRC1 TRFRET art 2107, SRC3 TRFRET art 1684, TR-FRET SRC-2 ct 1680 and PPARg SRC2 recr -4.
Screening COc1ccc(C2=NN(C(=S)Nc3ccccc3)C(c3ccccc3)C2)cc1 (stereo unspecified) returned PPARg SRC1 recr 5, PPARg SRC-3 ag 5, SRC1 TRFRET art 1987, SRC3 TRFRET art 1746, TR-FRET SRC-2 ct 1723 and PPARg SRC2 recr 2.
CC(C)CC1NC(=O)N(Cc2cc(=O)n3ccsc3n2)C1=O (stereo unspecified) was read as PPARg SRC1 recr -6, PPARg SRC-3 ag 2, SRC1 TRFRET art 1476, SRC3 TRFRET art 1638, TR-FRET SRC-2 ct 1744 and PPARg SRC2 recr -6.
`O=C(NNC(=O)c1ccc(F)cc1F)c1ccc2c(c1)OCO2` gave PPARg SRC1 recr -1, PPARg SRC-3 ag -3, SRC1 TRFRET art 1456, SRC3 TRFRET art 1702, TR-FRET SRC-2 ct 1552 and PPARg SRC2 recr -5.
N#Cc1cc2c(nc1SCc1ccc(Cl)cc1)CCCC2 was read as PPARg SRC1 recr 0, PPARg SRC-3 ag -10, TR-FRET SRC-2 ct 1440 and PPARg SRC2 recr 1.
For O=C(Nc1cc(SCC(O)CO)cc([N+](=O)[O-])c1)c1ccc(-n2cnnn2)cc1 (stereo unspecified) the results were PPARg SRC1 recr 62*, PPARg SRC-3 ag 28*, SRC1 TRFRET art 1703, SRC3 TRFRET art 1435, TR-FRET SRC-2 ct 1611, PPARg SRC2 recr 59*, PPARg SRC2 conf 10, PPARg SRC1 ag 3 and PPARg SRC3 ag 3.
Screening CCn1c(=O)cc(SCC(=O)N2CCCCC2)c2ccccc21 returned PPARg SRC1 recr 44*, PPARg SRC-3 ag 52*, TR-FRET SRC-2 ct 2691*, PPARg SRC2 recr 48*, PPARg SRC2 conf 37*, PPARg SRC1 ag 23* and PPARg SRC3 ag 26*.
For COc1ccc(S(=O)(=O)N(C(C)=O)c2ccc(OC(C)=O)c3ccccc23)cc1[N+](=O)[O-] the results were PPARg SRC1 recr 4, PPARg SRC-3 ag 9, SRC1 TRFRET art 2104, SRC3 TRFRET art 1728, TR-FRET SRC-2 ct 1537 and PPARg SRC2 recr 10.
CCn1c(=O)cc(SCC(=O)Nc2ccc(OC)c(OC)c2)c2ccccc21 was read as PPARg SRC1 recr 20*, PPARg SRC-3 ag 34*, TR-FRET SRC-2 ct 2203*, PPARg SRC2 recr 42*, PPARg SRC2 conf 48*, PPARg SRC1 ag 33* and PPARg SRC3 ag 32*.
Screening COc1ccc(-c2cc(-c3ccccc3)nc3ncnn23)cc1 returned PPARg SRC1 recr -3, PPARg SRC-3 ag -1, SRC1 TRFRET art 1632, SRC3 TRFRET art 1563, TR-FRET SRC-2 ct 1582 and PPARg SRC2 recr -4.
For Cc1nc(SCC(=O)NC(C)c2ccccc2)c2oc3ccccc3c2n1 (stereo unspecified) the results were PPARg SRC1 recr 6, PPARg SRC-3 ag 4, TR-FRET SRC-2 ct 1582 and PPARg SRC2 recr 6.
`Cc1cc2cc(CNC(=O)c3ccc(S(=O)(=O)N4CCOCC4)cc3)ccc2n1C` gave PPARg SRC1 recr 31*, PPARg SRC-3 ag 45*, TR-FRET SRC-2 ct 2210*, PPARg SRC2 recr 8, PPARg SRC2 conf 35*, PPARg SRC1 ag 29* and PPARg SRC3 ag 19.
O=C(Cc1ccccc1)Nc1nnc(-c2ccco2)s1 was read as PPARg SRC1 recr 37*, PPARg SRC-3 ag 37*, TR-FRET SRC-2 ct 2292*, PPARg SRC2 recr 31*, PPARg SRC2 conf 31*, PPARg SRC1 ag 24* and PPARg SRC3 ag 18.
Screening CCCc1ccc(-c2cc(C(=O)Nc3ccc([N+](=O)[O-])cn3)c3ccccc3n2)cc1 returned PPARg SRC1 recr 5, PPARg SRC-3 ag -3, SRC1 TRFRET art 1750, SRC3 TRFRET art 1622, TR-FRET SRC-2 ct 1663 and PPARg SRC2 recr 6.
`COc1ccccc1NC(=O)CSc1c2c(nc3ccccc13)CCC2` gave PPARg SRC1 recr 3, PPARg SRC-3 ag 0, SRC1 TRFRET art 1829, SRC3 TRFRET art 1720, TR-FRET SRC-2 ct 1565 and PPARg SRC2 recr -1.
CS(=O)(=O)N1CCc2cc(NC(=O)c3ccc(Cl)cc3Cl)ccc21 was read as PPARg SRC1 recr 9, PPARg SRC-3 ag 2, SRC1 TRFRET art 1908, SRC3 TRFRET art 1508, TR-FRET SRC-2 ct 1616 and PPARg SRC2 recr -4.
`COc1ccc(NC(=O)CSc2c3c(nc4ccccc24)CCCC3)c(OC)c1` gave PPARg SRC1 recr 26*, PPARg SRC-3 ag 17, SRC1 TRFRET art 2200, SRC3 TRFRET art 1880, TR-FRET SRC-2 ct 1985*, PPARg SRC2 recr 27*, PPARg SRC2 conf 26*, PPARg SRC1 ag 13 and PPARg SRC3 ag 17.
